Results: PubChem BioAssay AID1159524 (National Center for Advancing Translational Sciences (NCATS), 2015)
In all, about 410,000 compounds went through this assay and about 5,100 (1.2%) were called active. Another 8% or so got no clear call; they are omitted. For the sample, actives were picked, then their nearest neighbours and some compounds at random. A number with no mark means an inactive call. The call rests on the fitted dose curve; tested in HEK293T cells.

assay: High Throughput Screening for Foot and Mouth Disease Virus Antivirals; details: FMDV antiviral cell-based qHTS; series mostly up to 57.9 µM; activity change, negative = inhibition: at the top concentration; further: read-out not given here; nearly all actives have a fitted effect of over 45% in size
On the % scale 0 is the no-effect control and ±100 the full control effect; potency means the concentration at half of the fitted maximal effect.

SMILES	activity change, negative = inhibition	Potency
CCNC(=O)Cn1nc(C)n2c(cc3c(OC)cccc32)c1=O	10.3%	–
O=C(Nc1ccc(CSc2ccccc2)cc1)c1ccc(CN2CCOCC2)cc1	–	5.01 µM (active)
CC(C)=CCN1CCC2(CCc3ccccc32)CC1	-6.05%	–
COc1ccc(C(=O)Nc2ccc(-n3nncc3-c3ccccc3)cc2)cc1OC	0%	–
O=C(O)CCn1c(O)c(C=C2N=c3ccccc3=N2)sc1=S	–	10 µM (active)
Nc1nc2c(nc(Cl)n2C2OC(CO)C(O)C2O)c(=O)[nH]1 (stereo unspecified)	-6.54%	–
CCCCC(=O)N(C)c1c(CC)nc2c(OCc3ccc(Cl)cc3Cl)cccn12	-24.1%	–
C=CCNC(=S)N/N=C/c1ccc(C)s1	1.06%	–
O=C(NCC(c1ccc(Cl)cc1)N1CCOCC1)c1ccccc1F (stereo unspecified)	-11%	–
COc1cccc(COc2ccc(N(C)S(=O)(=O)c3ccccc3)cc2)c1	-21.3%	–
CCOc1ccccc1NC(=O)CSc1ncc(S(=O)(=O)c2ccc(C(C)(C)C)cc2)c(=O)[nH]1	-2.88%	–
O=C(CSc1nc(Nc2ccccc2)nc(N2CCOCC2)n1)Nc1cc(Cl)ccc1O	–	39.8 µM (active)
COc1cccc(C2C(C(=O)Nc3ccc(C)cc3C)=C(C)Nc3c(C(=O)Nc4ccccc4)cnn32)c1 (stereo unspecified)	-7.93%	–
c1ccc2c(c1)C(=NC1CCCCC1)NC2=NC1CCCCC1	–	15.8 µM (active)
COc1ccc(-c2ccc(OC(=O)NC3CCS(=O)(=O)C3)cc2)cc1 (stereo unspecified)	0%	–
COc1ccc(CCNc2ncnc3nc[nH]c23)cc1OC	–	25.1 µM (active)
Cc1noc(C)c1-c1nc(Nc2ccccc2)c2ccccc2n1	-12.9%	–
Cn1cccc1C(=O)N1CCC2(CC1)CN(c1cccc(-c3ccccc3)c1)C2	-26.7%	–
Cc1cc(C)nc(S/C=C/C(=O)c2ccccc2)n1	–	12.6 µM (active)
O=C(O)CC(SCC(=O)Nc1ccc(Br)cc1)C(=O)O (stereo unspecified)	-8.01%	–
COc1cccc(NC(=S)C(C#N)=C2N(C)c3ccccc3N2C)c1	5.09%	–
COc1ccc(Cn2ccnc2SCC(=O)NCc2ccco2)cc1	11.3%	–
COCCNC(=S)N/N=C/c1c(C)[nH]c2ccccc12	–	20 µM (active)
Cn1cc(-c2nc3cncnc3n(-c3ccccc3)c2=O)c2ccccc21	-0.0407%	–
Nc1ncn(C2OC(CO)C(O)C2O)c(=O)n1 (stereo unspecified)	-3.39%	–
Cc1ccc2oc(C(=O)Nc3ccc(S(=O)(=O)N4CCCCCC4)cc3)cc(=O)c2c1	-6.89%	–

SMILES	activity change, negative = inhibition	Potency
O=S(=O)(NCCc1nnc2ccc(SCc3ccc(Cl)cc3Cl)nn12)c1ccccc1	-15.5%	–
COc1ccc(-c2c(C)c3ccc(O)c(CN4CCCC4)c3oc2=O)cc1OC	-12.7%	–
CCCCN1CC(c2nc3ccccc3n2CCCCOc2ccc(C)cc2C)CC1=O (stereo unspecified)	–	39.8 µM (active)
Cn1c(=O)c2c(nc(Br)n2CCSc2nc3ccccc3o2)n(C)c1=O	-16.2%	–
COCc1[nH]nc2c1C(C1C=CCCC1)C(C#N)=C(N)O2 (stereo unspecified)	–	31.6 µM (active)
COc1ccc(-c2cc(-c3ccccc3)nc3c2COc2ccc(Cl)cc2-3)cc1	-22.2%	–
Cc1sc2nc(-c3ccccc3F)oc(=O)c2c1C	9.65%	–
Cc1cccc(N2CCN(C(=O)c3cc4c(=O)[nH]c5ccccc5c4n3C)CC2)c1C	–	31.6 µM (active)
CCN(CC(=O)NC1CCS(=O)(=O)C1)S(=O)(=O)c1ccccc1 (stereo unspecified)	-18.6%	–
C/C=C(\C)C(=O)OC1C(OC(=O)C2(C)OC2C)c2cc3ccc(=O)oc3cc2OC1(C)C (stereo unspecified)	0%	–
O=C(Nc1ccccc1Cl)/C(Cl)=C(\Cl)S(=O)c1ccccc1 (stereo unspecified)	–	7.08 µM (active)
Cc1ccnc(SCCn2c(Br)nc3c2c(=O)[nH]c(=O)n3C)n1	-13.3%	–
CCCn1c(=N)n(CC(O)COc2ccccc2OC)c2ccccc21 (stereo unspecified)	-14.5%	–
CCN(C(=O)CSc1nnnn1-c1ccccc1OC)C1CCS(=O)(=O)C1 (stereo unspecified)	17.3%	–
OC[C@@H]1CN(Cc2cccs2)C[C@H](n2cnc3c(Nc4ccccc4)ncnc32)O1	4.4%	–
CCCN(C/C=C/I)C1CCc2ccc(O)cc2C1 (stereo unspecified)	-6.2%	–
CC1CCN(S(=O)(=O)c2ccc3c(c2)n(C)c(=O)n3C)CC1	-2.39%	–
COc1ccc(CNC(=O)c2c(C)cc(=O)oc2C)cc1OC	-29.7%	–
CCOC(=O)N1CCN(C(=O)C2CCN(c3ncnc4c3sc3cccc(F)c34)CC2)CC1	–	14.1 µM (active)
O=C(O)C1CCCN1S(=O)(=O)c1ccc(Br)cc1 (stereo unspecified)	-7.27%	–
OC(COc1ccc(CN2CCSCC2)cc1)CN1CCCCC1 (stereo unspecified)	2.88%	–
NS(=O)(=O)c1ccc(NC(=O)COc2ccc(S(=O)(=O)NC3CCCCC3)cc2)cc1	31.4%	–
CCOC(=O)c1c(C(C#N)C#N)cc(C)nc1C	18.2%	–
Cc1ccc(CC(=O)Nc2cccc(C#N)c2)cc1	-5.57%	–
COc1ccccc1Nc1cc(C(=O)NCCCN(C)C2CCCCC2)c2ccccc2n1	-28.5%	–
CCn1c2ccccc2c2cc(CN3CCN(Cc4cccc(Cl)c4)CC3)ccc21	13.2%	–

SMILES	activity change, negative = inhibition	Potency
Cc1c(Cl)cccc1NC(=O)c1noc2c1CCCC2	34.7%	–
c1ccc2c(NC3C4CC5CC(C4)CC3C5)nc(N3CCOCC3)nc2c1 (stereo unspecified)	–	25.1 µM (active)
O=c1c(-c2ccc(F)cc2)nc2cncnc2n1-c1ccccc1	-1.48%	–
CN(C(=O)CN1CCN(c2cc(-c3ccc(OCc4ccccc4)cc3)ncn2)CC1)c1ccccc1	–	25.1 µM (active)
CCc1c(C)sc(NC(=O)C2c3ccccc3Oc3ccccc32)c1C(=O)OC(C)C	0%	–
Cc1ccc(NC(=O)c2ccc(CN3CC(=O)N4CCCCC4C3=O)cc2)c(Cl)c1 (stereo unspecified)	19.8%	–
COc1ccccc1NC(=O)c1oc2ccccc2c1NC(=O)COc1ccccc1OC	2.02%	–
O=C(CCc1ccccc1F)N1CCN(c2ccccc2)CC1	-8.27%	–
CN(C)C(=O)[C@@H]1C[C@@H](Sc2nc3ccccc3[nH]2)CN1Cc1ccc(Cl)cc1	39.8%	–
CCCc1nc(SCC(=O)Nc2ccccc2OC)c2c(=O)n(C)c(=O)n(C)c2n1	–	25.1 µM (active)
CCC(C)C(=O)O[C@@H]1C[C@@]2(C)C(c3ccoc3)OC(=O)CC23OC2(C)O[C@@]14[C@@]1(C)C(CC(=O)OC)C5(C)CC1(O)C(O)(C5OC(=O)C1(C)OC1C)C(OC(C)=O)[C@@]34O2 (stereo partly specified)	-13.6%	–
Cc1ncc2c(c1CNS(=O)(=O)N(C)C)CCN(C(=O)c1ccccc1F)C2	-10.2%	–
C=C1O[C@@](CO)(n2cnc3c(N)ncnc32)[C@H](O)[C@@H]1O	3.35% [at 97.4 µM]	–
COc1ccccc1CNc1cc(-c2ccccc2CN(C)C)ncn1	-23.5%	–
Cn1c(SCC(=O)N2CCCc3ccccc32)ncc(C(=O)Nc2ccc(F)cc2)c1=O	-9.61%	–
CCCCc1nnc(NC(=O)CSc2nc(N)cc(=O)[nH]2)s1	6.16%	–
O=S(=O)(c1ccccc1)N1CCC2(CC1)CN(Cc1nccs1)C2	-5.22%	–
CCCNc1ncnc2c1c(-c1ccccc1)cn2-c1ccc(OCC)cc1	-19.6%	–
COc1ccccc1CN(C)c1nnnn1-c1ccccc1	-2.75%	–
O=C(c1cccc(Cl)c1)N1CCN(CCc2ccncc2)CC1	-13.6%	–
Cc1ccc(CN2COc3cc(C)c4c(oc(=O)c5ccccc54)c3C2)cc1	-6.49%	–
COc1ccc(-c2nc3ccccc3s2)cc1NC(=O)COc1ccccc1C	15.1%	–
CC(C)S(=O)(=O)c1oc(-c2ccc(F)cc2)nc1S(=O)(=O)c1ccc(F)cc1	–	31.6 µM (active)
Cc1cccnc1C(NC(=O)C1CCN(Cc2ccc(Cl)c(Cl)c2)CC1)c1ccc(Cl)cc1 (stereo unspecified)	-27.1%	–
O=C(c1csnn1)N1CCC[C@@]2(CCN(Cc3nccs3)C2)C1	-13%	–
Cc1ccccc1-c1nc(CS(=O)(=O)CC(=O)Nc2cc(Cl)cc(Cl)c2)c(C)o1	-29.4%	–

SMILES	activity change, negative = inhibition	Potency
O=C(CSc1nc2c(c(=O)[nH]1)CN(Cc1ccc3c(c1)OCO3)CC2)Nc1cc(F)ccc1F	6.05%	–
Cc1ccc(OCC(=O)Nc2ccc(N3CCN(C(=O)c4ccco4)CC3)cc2)c(C)c1	–	15.8 µM (active)
COc1cccc(-c2nc(Nc3ccncc3)c3ccccc3n2)c1	-29.5%	–
O=C(CSc1ncc(CO)n1Cc1ccc(F)cc1)NCc1ccco1	-18.2%	–
Cn1cc(-c2nc3cnc(N4CCNCC4)nc3n(CCC#N)c2=O)c2ccccc21	-2.62%	–
O=S1(=O)CCC(NC(=S)SCc2ccccc2Br)C1 (stereo unspecified)	–	15.8 µM (active)
Cc1onc(-c2c(F)cccc2Cl)c1C(=O)Nc1cccc(S(=O)(=O)N2CCCCC2)c1	-23.2%	–
OCCN1CCN(c2ncnc3c2ncn3[C@H]2CN(Cc3ccco3)C[C@@H](CO)O2)CC1	-21.6%	–
CCCCCCCCCCOC(=O)Cn1c(COc2cccc(OC)c2)[n+](C)c2ccccc21	–	28.2 µM (active)
CCOC(=O)c1cc2c(=O)n3ccccc3nc2n(CCCOC)c1=NC(=O)C(C)Oc1ccccc1 (stereo unspecified)	13.7%	–
O=C(c1ccncc1)N1CCC2(CCCN(C(c3ccccc3)c3ccccc3)C2)CC1	-21%	–
Cc1ccc(CNC(=O)Cn2c(=O)ccc3cc(S(=O)(=O)N4CCCC4)ccc32)cc1	-21.1%	–
c1ccc(CN2CC[C@@]3(CCCNC3)C2)cc1	-12.5%	–
Cc1c(C(=O)Nc2cccc(Cl)c2)oc2ccc(S(=O)(=O)N3CCOCC3)cc12	-6.84%	–
Nc1ccc([N+](=O)[O-])cc1	-19.3%	–
COc1ccc(C2Sc3ccccc3NC3=C2C(=O)c2ccccc23)c(OC)c1OC (stereo unspecified)	8.34%	–
COc1ccc(F)c(CN2CCC3(CCC(CNC(=O)c4ccn(C)n4)O3)CC2)c1 (stereo unspecified)	-12.4%	–
Cc1ccc(OCCSc2nc(C)c(Cc3ccccc3)c(=O)[nH]2)cc1	-10.9%	–
CN1CCC2(CC1)CCN(S(=O)(=O)c1ccccc1)CC2	-4.56%	–
COc1ccc(Cc2nc3ccc(C(=O)NCc4ccccc4C)cc3o2)cc1	-13.5%	–
CS(=O)(=O)N1CCC[C@@]2(CCN(c3ccncc3)C2)C1	5.48%	–
Cc1ccc(C(=O)N/C(=C\c2ccco2)C(=O)NC2CCS(=O)(=O)C2)cc1 (stereo unspecified)	-14.2%	–
COc1ccc(OCCCn2c(C3CC(=O)N(c4ccc(F)cc4)C3)nc3ccccc32)cc1 (stereo unspecified)	-10.8%	–
